In PubChem BioAssay (EPA / NIEHS):
Values joined by “and” are separate entries in the source; they are usually repeats but may differ in a detail not shown here. Equal entries are not always repeated. Results filed as inconclusive are left out. Active and inactive are the calls of the source. The calls were made as follows: active = hit-call score of the fitted dose curve at least 0.9, where 1 is the maximum; inconclusive = response in the unintended direction; inactive = score below 0.9.

Tests used:
[1] = target: human Mitogen-Activated Protein Kinase 1 (MAPK 1), MAPK1 (gene 5594) (UniProt P28482); test: NVS_ENZ_hMAPK1: NovaScreen (NVS) Enzymatic Assay for human Mitogen-Activated Protein Kinase 1 (MAPK 1) (AID 2283175)
Chain of human Mitogen-Activated Protein Kinase 1 (MAPK 1), MAPK1 (gene 5594) (P28482 whole entry, looked up): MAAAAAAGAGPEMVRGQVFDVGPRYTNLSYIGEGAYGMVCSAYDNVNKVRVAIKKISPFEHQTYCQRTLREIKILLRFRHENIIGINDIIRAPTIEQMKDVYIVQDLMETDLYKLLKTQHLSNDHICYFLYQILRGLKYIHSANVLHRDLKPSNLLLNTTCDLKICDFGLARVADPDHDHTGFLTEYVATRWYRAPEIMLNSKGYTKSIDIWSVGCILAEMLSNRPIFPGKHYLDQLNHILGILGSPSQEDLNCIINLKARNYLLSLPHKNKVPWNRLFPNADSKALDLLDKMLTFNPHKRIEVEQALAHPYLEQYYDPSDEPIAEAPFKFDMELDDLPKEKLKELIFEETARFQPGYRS
Procedure, shortened: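 Cell-free recombinant human MAPK1 enzymatic assay, fluorescence/electrophoretic mobility shift read at 1 h; loss of signal vs DMSO. Primary screen in duplicate at 25 uM; actives (e.g. ≥30% inhibition) run as concentration-response up to 50 uM.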

[2] = target: Mitogen-activated protein kinase 3 (Homo sapiens) (UniProt P27361); test: NVS_ENZ_hMAPK3: NovaScreen (NVS) Enzymatic Assay for human Mitogen-Activated Protein Kinase 3 (MAPK 3) (AID 2283177)
Chain of Mitogen-activated protein kinase 3 (Homo sapiens) (P27361 whole entry, looked up): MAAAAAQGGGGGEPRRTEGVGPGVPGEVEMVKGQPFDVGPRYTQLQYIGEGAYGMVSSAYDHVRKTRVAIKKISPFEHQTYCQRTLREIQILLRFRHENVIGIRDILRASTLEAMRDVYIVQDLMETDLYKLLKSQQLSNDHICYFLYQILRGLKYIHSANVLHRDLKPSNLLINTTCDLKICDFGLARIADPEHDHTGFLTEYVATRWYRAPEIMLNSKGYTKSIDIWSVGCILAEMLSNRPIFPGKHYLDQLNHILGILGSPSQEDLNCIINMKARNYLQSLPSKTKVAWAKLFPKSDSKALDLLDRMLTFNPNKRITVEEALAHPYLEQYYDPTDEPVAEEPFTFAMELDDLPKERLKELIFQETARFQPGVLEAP
Procedure, shortened: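 Cell-free enzymatic assay with recombinant protein and specific substrate; fluorescence and electrophoretic mobility shift read-out 1 h after dosing. Primary screen duplicate at 25 uM; actives then run in concentration-response up to 50 uM, loss of signal versus DMSO.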

[3] = target: human MAP Kinase-Activated Protein Kinase 2 (MAPKAPK2), MAPKAPK2 (gene 9261) (UniProt P49137); test: NVS_ENZ_hMAPKAPK2: NovaScreen (NVS) Enzymatic Assay for human MAP Kinase-Activated Protein Kinase 2 (MAPKAPK2) (AID 2283178)
Procedure, shortened: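 Cell-free recombinant human MAPKAPK2 activity measured by fluorescence with electrophoretic mobility shift separation of substrate and product, 1 hr after dosing. Loss of signal versus DMSO; primary screen at 25 uM, concentration-response up to 50 uM.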

[4] = target: human Mitogen- and Stress-activated Protein Kinase-1 (Msk1), RPS6KA5 (gene 9252) (UniProt O75582); test: NVS_ENZ_hMsk1: NovaScreen (NVS) Enzymatic Assay for human Mitogen- and Stress-activated Protein Kinase-1 (Msk1) (AID 2283187)
Chain of human Mitogen- and Stress-activated Protein Kinase-1 (Msk1), RPS6KA5 (gene 9252) (O75582 whole entry, looked up): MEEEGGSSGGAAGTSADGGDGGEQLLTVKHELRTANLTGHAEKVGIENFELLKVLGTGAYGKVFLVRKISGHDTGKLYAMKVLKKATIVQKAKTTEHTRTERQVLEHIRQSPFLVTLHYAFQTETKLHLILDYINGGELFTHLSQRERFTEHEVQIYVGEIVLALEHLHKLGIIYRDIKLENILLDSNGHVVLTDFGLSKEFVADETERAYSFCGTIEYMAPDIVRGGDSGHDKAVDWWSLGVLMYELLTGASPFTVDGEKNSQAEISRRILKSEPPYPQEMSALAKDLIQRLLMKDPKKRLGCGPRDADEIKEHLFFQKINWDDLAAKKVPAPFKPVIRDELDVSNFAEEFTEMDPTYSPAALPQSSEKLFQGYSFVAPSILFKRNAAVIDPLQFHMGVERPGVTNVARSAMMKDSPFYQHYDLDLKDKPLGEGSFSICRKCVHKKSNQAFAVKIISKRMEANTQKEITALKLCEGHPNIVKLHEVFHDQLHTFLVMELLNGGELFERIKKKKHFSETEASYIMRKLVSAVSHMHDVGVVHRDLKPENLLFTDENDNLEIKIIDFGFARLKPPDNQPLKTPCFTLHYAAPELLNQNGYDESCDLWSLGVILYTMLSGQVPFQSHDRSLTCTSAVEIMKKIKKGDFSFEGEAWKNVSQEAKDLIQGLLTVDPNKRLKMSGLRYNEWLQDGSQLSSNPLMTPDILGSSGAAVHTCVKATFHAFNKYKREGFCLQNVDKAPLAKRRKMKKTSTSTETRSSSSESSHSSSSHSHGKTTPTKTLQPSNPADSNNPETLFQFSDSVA
Procedure, shortened: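 Recombinant kinase with fluorescent substrate; product separated by electrophoretic mobility shift, read 1 h after dosing. Screened in duplicate at 25 uM; hits (e.g. ≥30% inhibition) tested in concentration–response up to 50 uM. DMSO baseline.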

[5] = target: human Phosphodiesterase 4A1 (PDE4A1), PDE4A (gene 5141) (UniProt P27815); test: NVS_ENZ_hPDE4A1: NovaScreen (NVS) Enzymatic Assay for human Phosphodiesterase 4A1 (PDE4A1) (AID 2283191)
Chain of human Phosphodiesterase 4A1 (PDE4A1), PDE4A (gene 5141) (P27815 whole entry, looked up): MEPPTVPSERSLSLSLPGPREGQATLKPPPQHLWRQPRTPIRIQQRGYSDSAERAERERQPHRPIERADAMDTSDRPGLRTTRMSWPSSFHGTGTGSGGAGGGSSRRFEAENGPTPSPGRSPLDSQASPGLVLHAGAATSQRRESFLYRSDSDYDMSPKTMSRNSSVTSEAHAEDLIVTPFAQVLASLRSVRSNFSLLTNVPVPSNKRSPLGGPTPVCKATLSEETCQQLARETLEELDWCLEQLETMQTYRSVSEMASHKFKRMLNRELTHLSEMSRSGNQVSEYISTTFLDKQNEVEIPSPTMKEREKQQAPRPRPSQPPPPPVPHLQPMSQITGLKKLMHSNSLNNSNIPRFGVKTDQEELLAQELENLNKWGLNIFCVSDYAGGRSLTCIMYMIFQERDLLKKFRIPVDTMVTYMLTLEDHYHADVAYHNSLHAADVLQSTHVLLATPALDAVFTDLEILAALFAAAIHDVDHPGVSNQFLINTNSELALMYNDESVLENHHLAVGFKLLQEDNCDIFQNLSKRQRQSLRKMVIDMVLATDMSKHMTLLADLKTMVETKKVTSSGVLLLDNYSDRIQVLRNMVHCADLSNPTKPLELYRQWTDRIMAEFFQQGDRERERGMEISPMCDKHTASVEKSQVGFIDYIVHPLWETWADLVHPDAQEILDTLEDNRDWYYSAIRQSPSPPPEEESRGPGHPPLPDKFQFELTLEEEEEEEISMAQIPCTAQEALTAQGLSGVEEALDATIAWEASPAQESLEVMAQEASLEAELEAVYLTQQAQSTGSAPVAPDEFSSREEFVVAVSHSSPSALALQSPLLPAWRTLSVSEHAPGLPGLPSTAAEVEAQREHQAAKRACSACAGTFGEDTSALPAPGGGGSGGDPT
Procedure, shortened: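 Cell-free recombinant human PDE4A1 with fluorescent substrate; product separated by electrophoretic mobility shift, 1 h. Screened at 25 uM, then up to 50 uM in concentration-response; loss of signal fitted against DMSO.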

[6] = target: cAMP-dependent protein kinase catalytic subunit alpha (Homo sapiens) (UniProt P17612); test: NVS_ENZ_hPKA: NovaScreen (NVS) Enzymatic Assay for human Protein Kinase A (PKA) (AID 2283192)
Procedure, shortened: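 Recombinant human PKA with specific fluorescent substrate, product separated by electrophoretic mobility shift, read 1 h after dosing. Primary screen at 25 uM in duplicate; actives then run in concentration-response up to 50 uM, activity relative to DMSO.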

[7] = target: human Phosphodiesterase 5 (PDE5), PDE5A (gene 8654) (UniProt O76074); test: NVS_ENZ_hPDE5: NovaScreen (NVS) Enzymatic Assay for human Phosphodiesterase 5 (PDE5) (AID 2283194)
Procedure, shortened: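 Recombinant human PDE5 with specific substrate, read 1 h after dosing by fluorescence with electrophoretic mobility-shift separation of substrate and product. Initial single-concentration duplicate screen at 25 uM, actives followed in concentration series; loss of activity versus DMSO.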

[8] = target: human IkappaB Kinase alpha (IKKa), CHUK (gene 1147) (UniProt O15111); test: NVS_ENZ_hIKKa: NovaScreen (NVS) Enzymatic Assay for human IkappaB Kinase alpha (IKKa) (AID 2283167)
Chain of human IkappaB Kinase alpha (IKKa), CHUK (gene 1147) (O15111 whole entry, looked up): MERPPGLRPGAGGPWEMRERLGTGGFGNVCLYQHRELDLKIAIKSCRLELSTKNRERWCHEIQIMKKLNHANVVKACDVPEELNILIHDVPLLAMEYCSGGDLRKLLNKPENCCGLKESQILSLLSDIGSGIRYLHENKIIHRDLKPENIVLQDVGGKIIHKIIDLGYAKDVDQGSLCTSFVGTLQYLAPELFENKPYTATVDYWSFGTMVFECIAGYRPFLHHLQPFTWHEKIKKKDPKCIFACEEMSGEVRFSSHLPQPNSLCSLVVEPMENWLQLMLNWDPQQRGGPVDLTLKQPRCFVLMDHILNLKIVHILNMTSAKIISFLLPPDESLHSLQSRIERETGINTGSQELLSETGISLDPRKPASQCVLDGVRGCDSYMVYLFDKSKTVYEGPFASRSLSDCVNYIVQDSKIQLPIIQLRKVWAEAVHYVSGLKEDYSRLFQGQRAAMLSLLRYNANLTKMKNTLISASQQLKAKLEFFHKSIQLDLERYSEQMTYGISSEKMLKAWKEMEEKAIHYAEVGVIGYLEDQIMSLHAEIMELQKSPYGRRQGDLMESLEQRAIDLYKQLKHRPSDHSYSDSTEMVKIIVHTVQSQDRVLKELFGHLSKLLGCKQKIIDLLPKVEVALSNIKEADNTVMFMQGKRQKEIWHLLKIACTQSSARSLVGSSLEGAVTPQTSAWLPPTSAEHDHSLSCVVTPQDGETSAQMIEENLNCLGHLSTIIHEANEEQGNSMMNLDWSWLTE
Procedure, shortened: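 Cell-free recombinant human IKKa with fluorescent substrate, product separated by electrophoretic mobility shift; read 1 hour after dosing. Primary screen duplicate at 25 uM, actives then concentration-response up to 50 uM; loss of signal relative to DMSO.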

[9] = target: human Insulin Receptor (InsR), INSR (gene 3643) (UniProt P06213); test: NVS_ENZ_hInsR: NovaScreen (NVS) Enzymatic Assay for human Insulin Receptor (InsR) (AID 2283168)
Procedure, shortened: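 Fluorescent substrate phosphorylation by recombinant kinase, product resolved by electrophoretic mobility shift, read 1 h after dosing. Screened in duplicate at 25 uM; hits (e.g., 30% inhibition) run in concentration-response to 50 uM; DMSO as baseline.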

[10] = target: human MET Proto-Oncogene, Receptor Tyrosine Kinase (MET), MET (gene 4233) (UniProt P08581); test: NVS_ENZ_hMet: NovaScreen (NVS) Enzymatic Assay for human MET Proto-Oncogene, Receptor Tyrosine Kinase (MET) (AID 2283180)
Procedure, shortened: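 Cell-free MET kinase assay using recombinant protein and fluorescent substrate, with mobility-shift separation; read 1 h after dosing. Primary duplicate at 25 uM; actives in singleton concentration-response to 50 uM maximum. Signal loss versus DMSO.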

[11] = target: Collagenase 3 (Homo sapiens) (UniProt P45452); test: NVS_ENZ_hMMP13: NovaScreen (NVS) Enzymatic Assay for human Matrix Metalloproteinase-13 (MMP13) (AID 2283182)
Procedure, shortened: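 Recombinant MMP13 cleaving fluorescent substrate, cell-free, measured 1 h after dosing. Primary duplicate screen at 25 uM; actives tested in concentration-response up to 50 uM; loss of signal relative to DMSO.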

[12] = target: human Matrix Metalloproteinase-7 (MMP7), MMP7 (gene 4316) (UniProt P09237); test: NVS_ENZ_hMMP7: NovaScreen (NVS) Enzymatic Assay for human Matrix Metalloproteinase-7 (MMP7) (AID 2283183)
Procedure, shortened: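 Cell-free fluorescence enzymatic assay read 1 h after compound addition, activity loss analyzed against DMSO. Primary duplicate testing at 25 uM; compounds meeting threshold rerun in singleton concentration-response up to 50 uM.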

[13] = target: human Matrix Metalloproteinase-2 (MMP2), MMP2 (gene 4313) (UniProt P08253); test: NVS_ENZ_hMMP2: NovaScreen (NVS) Enzymatic Assay for human Matrix Metalloproteinase-2 (MMP2) (AID 2283184)
Chain of human Matrix Metalloproteinase-2 (MMP2), MMP2 (gene 4313) (P08253 whole entry, looked up): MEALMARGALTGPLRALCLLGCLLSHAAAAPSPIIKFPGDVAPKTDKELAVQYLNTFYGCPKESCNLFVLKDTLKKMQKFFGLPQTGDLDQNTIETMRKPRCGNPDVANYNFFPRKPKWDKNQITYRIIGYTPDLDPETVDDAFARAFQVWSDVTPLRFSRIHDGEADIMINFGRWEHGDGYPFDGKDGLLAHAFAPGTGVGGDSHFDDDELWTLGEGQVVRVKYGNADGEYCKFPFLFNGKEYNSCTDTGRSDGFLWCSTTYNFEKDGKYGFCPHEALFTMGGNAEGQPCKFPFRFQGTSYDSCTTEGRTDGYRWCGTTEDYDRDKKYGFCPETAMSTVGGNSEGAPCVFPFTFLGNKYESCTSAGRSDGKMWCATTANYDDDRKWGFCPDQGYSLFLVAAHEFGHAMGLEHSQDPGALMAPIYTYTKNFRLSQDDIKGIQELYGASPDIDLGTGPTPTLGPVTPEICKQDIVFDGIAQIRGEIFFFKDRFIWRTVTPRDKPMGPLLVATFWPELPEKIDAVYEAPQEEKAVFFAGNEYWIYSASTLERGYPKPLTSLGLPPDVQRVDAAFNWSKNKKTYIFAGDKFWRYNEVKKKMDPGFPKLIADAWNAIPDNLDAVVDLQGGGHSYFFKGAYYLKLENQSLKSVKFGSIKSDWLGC
Procedure, shortened: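 Cell-free recombinant MMP2 activity with a fluorescent substrate, read 1 h after dosing. Primary screen in duplicate at 25 uM; actives then run in concentration series; loss of signal fitted versus DMSO.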

[14] = target: human Matrix Metalloproteinase-3 (MMP3), MMP3 (gene 4314) (UniProt P08254); test: NVS_ENZ_hMMP3: NovaScreen (NVS) Enzymatic Assay for human Matrix Metalloproteinase-3 (MMP3) (AID 2283185)
Chain of human Matrix Metalloproteinase-3 (MMP3), MMP3 (gene 4314) (P08254 whole entry, looked up): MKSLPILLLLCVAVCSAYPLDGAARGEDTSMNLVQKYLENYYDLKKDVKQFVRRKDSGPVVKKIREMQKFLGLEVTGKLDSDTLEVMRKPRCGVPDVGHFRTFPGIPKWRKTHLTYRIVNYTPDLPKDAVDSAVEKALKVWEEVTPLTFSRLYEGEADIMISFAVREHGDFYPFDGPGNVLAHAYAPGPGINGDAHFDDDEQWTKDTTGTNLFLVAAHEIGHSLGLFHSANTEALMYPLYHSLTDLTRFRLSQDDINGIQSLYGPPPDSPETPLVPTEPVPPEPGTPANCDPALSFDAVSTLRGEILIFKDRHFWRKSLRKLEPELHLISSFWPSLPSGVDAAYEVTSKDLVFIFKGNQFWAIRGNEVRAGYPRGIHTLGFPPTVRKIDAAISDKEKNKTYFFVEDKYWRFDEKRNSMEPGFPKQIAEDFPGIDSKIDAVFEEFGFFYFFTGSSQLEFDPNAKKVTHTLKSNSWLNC
Procedure, shortened: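 Cell-free recombinant human MMP3 activity, fluorescence intensity read 1 h after dosing. Primary screen duplicate at 25 uM, actives retested in concentration series; loss of signal vs DMSO baseline.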

[15] = target: human p21 Activated Kinase 4 (PAK4), PAK4 (gene 10298) (UniProt O96013); test: NVS_ENZ_hPAK4: NovaScreen (NVS) Enzymatic Assay for human p21 Activated Kinase 4 (PAK4) (AID 2283189)
Procedure, shortened: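 Cell-free recombinant human PAK4 activity assay; fluorescent substrate and product separated by electrophoretic mobility shift, read 1 h after dosing. Initially tested in duplicate at 25 uM, relative to DMSO baseline.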

[16] = target: human Matrix Metalloproteinase-9 (MMP9), MMP9 (gene 4318) (UniProt P14780); test: NVS_ENZ_hMMP9: NovaScreen (NVS) Enzymatic Assay for human Matrix Metalloproteinase-9 (MMP9) (AID 2283190);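 also: cell-free recombinant MMP9 protease activity read by fluorescent substrate signal; active means inhibition seen as loss of fluorescence signal versus DMSO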
Chain of human Matrix Metalloproteinase-9 (MMP9), MMP9 (gene 4318) (P14780 whole entry, looked up): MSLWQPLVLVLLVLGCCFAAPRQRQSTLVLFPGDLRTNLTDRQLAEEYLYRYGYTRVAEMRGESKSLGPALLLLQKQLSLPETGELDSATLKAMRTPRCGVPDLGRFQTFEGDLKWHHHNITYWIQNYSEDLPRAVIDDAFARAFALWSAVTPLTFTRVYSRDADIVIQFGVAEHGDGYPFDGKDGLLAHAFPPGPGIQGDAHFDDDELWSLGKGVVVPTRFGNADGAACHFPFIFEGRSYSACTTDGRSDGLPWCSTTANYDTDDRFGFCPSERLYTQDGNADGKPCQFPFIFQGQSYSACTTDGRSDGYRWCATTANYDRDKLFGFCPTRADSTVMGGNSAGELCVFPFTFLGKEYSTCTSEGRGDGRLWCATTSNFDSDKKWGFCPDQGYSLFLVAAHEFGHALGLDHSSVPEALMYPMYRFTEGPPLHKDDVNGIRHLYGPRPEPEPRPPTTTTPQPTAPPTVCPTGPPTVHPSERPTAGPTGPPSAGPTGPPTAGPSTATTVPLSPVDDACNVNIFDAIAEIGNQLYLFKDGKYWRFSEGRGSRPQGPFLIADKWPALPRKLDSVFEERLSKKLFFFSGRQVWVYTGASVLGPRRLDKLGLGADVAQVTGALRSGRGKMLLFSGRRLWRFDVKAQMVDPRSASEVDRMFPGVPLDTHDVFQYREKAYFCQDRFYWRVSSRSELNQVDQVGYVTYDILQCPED
Procedure, shortened: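 Screening concentration 25 uM, duplicate wells, then dose series for confirmation. Cell-free enzymatic reaction measured by fluorescence intensity 1 h post-dosing; decreased signal versus DMSO taken as activity.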

[17] = target: human Phosphodiesterase 10 (PDE10), PDE10A (gene 10846) (UniProt Q9Y233); test: NVS_ENZ_hPDE10: NovaScreen (NVS) Enzymatic Assay for human Phosphodiesterase 10 (PDE10) (AID 2283195)
Procedure, shortened: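 Fluorescence/mobility-shift readout of PDE10A enzyme activity, taken 1 h post-dosing. Primary screen in duplicate at 25 uM; actives (e.g. ≥30% inhibition) retested as singleton concentration-response, top concentration 50 uM.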

[18] = target: human Janus Kinase 2 (Jak2), JAK2 (gene 3717) (UniProt O60674); test: NVS_ENZ_hJak2: NovaScreen (NVS) Enzymatic Assay for human Janus Kinase 2 (Jak2) (AID 2283169)
Procedure, shortened: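 Cell-free recombinant human JAK2 enzyme activity assay, fluorescence/electrophoretic mobility shift read 1 h after dosing. Screened in duplicate at 25 uM, then concentration-response up to 50 uM; activity as signal loss relative to DMSO.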

Question: With `COC(=O)c1ccccc1S(=O)(=O)NC(=O)N(C)c1nc(C)nc(OC)n1` as the compound, how does the outcome [1] read?
Answer: inactive

Question: What about the outcome [2] of the same compound?
Answer: inactive

Question: What about the AC50 [3] of the same compound?
Answer: 9.14 µM (active)

Question: And the outcome [4]?
Answer: inactive

Question: And the AC50 [5]?
Answer: 25 µM (active)

Question: And the outcome [6]?
Answer: inactive

Question: How did the outcome [1] turn out when `CC(C)(C)C(O)/C(=C\c1ccc(Cl)cc1Cl)n1cncn1` (configuration not stated) was run?
Answer: inactive

Question: For `Cc1[nH]c(=O)n(C(C)(C)C)c(=O)c1Cl`, which AC50 [7] is on record?
Answer: 9.17 µM (active)

Question: How did the AC50 [5] turn out when `COc1nn(CSP(=S)(OC)OC)c(=O)s1` was run?
Answer: 9.55 µM (active)

Question: Which results are given for `O=S(=O)(O)C(F)(F)C(F)(F)C(F)(F)C(F)(F)C(F)(F)C(F)(F)C(F)(F)C(F)(F)F`?
Answer: AC50 [8]: 27.2 µM (active) and 25.9 µM (active); AC50 [9]: 11.7 µM (active); AC50 [1]: 34.9 µM (active) and 41 µM (active); AC50 [2]: 32.7 µM (active); outcome [3]: inactive; AC50 [10]: 36.1 µM (active) and 40.4 µM (active); AC50 [11]: 7.53 µM (active) and 43 µM (active); AC50 [12]: 1.73 µM (active); outcome [13]: inactive; AC50 [14]: 22.6 µM (active) [middle of 4 runs]; AC50 [4]: 24.1 µM (active); AC50 [15]: 25 µM (active); outcome [16]: inactive; AC50 [5]: 5.35 µM (active); AC50 [6]: 36.3 µM (active) and 47.7 µM (active); AC50 [7]: 25 µM (active) and 21.9 µM (active); outcome [17]: inactive

Question: `COP(=S)(OC)Oc1ccc([N+](=O)[O-])cc1` was tested. Which outcome [5] did it give?
Answer: inactive

Question: With `CC(C)(C)C(O)C(Oc1ccc(Cl)cc1)n1cncn1` (configuration not stated) as the compound, how does the outcome [18] read?
Answer: inactive

Question: And the outcome [5]?
Answer: inactive

Question: And the outcome [7]?
Answer: inactive

Question: What about the outcome [17] of the same compound?
Answer: inactive

Question: For `CNC(=O)CSP(=S)(OC)OC`, which outcome [16] is on record?
Answer: inactive

Question: `CCC(C)(C)C(=O)OC1=C(c2ccc(Cl)cc2Cl)C(=O)OC12CCCCC2` was tested. Which outcome [13] did it give?
Answer: inactive

Question: How did the outcome [11] turn out when `O=C(Nc1ccccc1)Nc1cnns1` was run?
Answer: inactive

Question: `CCOc1nc(NC)nc(NC(=O)NS(=O)(=O)c2ccccc2C(=O)OC)n1` was tested. Which AC50 [5] did it give?
Answer: 14.8 µM (active)

Question: `COC(=O)c1ccccc1CS(=O)(=O)NC(=O)Nc1nc(OC)cc(OC)n1` was tested. Which outcome [9] did it give?
Answer: inactive

Question: And the outcome [18]?
Answer: inactive
